High-throughput results as filed in PubChem BioAssay.
HCV inhibitor: qHTS Assay for Inhibitors of Hepatitis C Virus (HCV); AID 651820, 2012; hit rate 3.4% among 340,000; Potency, µM (top dose mostly 41.8 µM), actives largely listed as inhibitors; Huh7.5.1 HCVcc-Cre infection, luciferase reporter, 44 h; active = well fitted inhibition curve with a large enough effect; inconclusive = small, poorly fitted or top-dose-only effect, or another doubt; inactive = no such curve, though single readings can be large or run the other way
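After 44 h co-culture of compound, cells and HCVcc-Cre (~0.5 moi), substrate is added for 15 min at room temperature and luciferase measured over 15 sec. Cells were seeded at 1,000/well and pre-cultured 4 h.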
FMDV inh: High Throughput Screening for Foot and Mouth Disease Virus Antivirals; FMDV antiviral cell-based qHTS; Potency, µM (titrated, usually from 57.9 µM), most hits filed as inhibitors; hit rate 1.2% among 410,000; calls by dose curve; tested in HEK293T cells; note: read-out not given here; nearly all actives have a fitted effect of over 45% in size
HCMV antiviral: qHTS Assay for inhibitors of the human cytomegalovirus (HCMV). HFF cells, HCMV-luciferase reporter, 72 h; active compounds read low. hit rate 4.5% among 410,000. activity change, negative = inhibition, % at 57.5 µM; in the data active = activity change below about -60%; inconclusive = no clear call, values can overlap the other calls; inactive = above about -39%
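Luciferase read-out from HCMV-luciferase-infected HFFs (MOI 1 PFU/cell) 72 h post infection at 37C; compounds added after 16 h cell attachment; activity normalized between buffer-only basal and Salinomycin (10uM) inhibitor controls.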
MARV entry inh: qHTS for inhibitors of binding or entry into cells for Marburg Virus; hit rate 1.8% among 300,000; Potency, µM (top dose mostly 37.8 µM), most hits filed as inhibitors; Marburg virus pseudotyped entry inhibition, cell reporter; calls by dose curve; tested in HEK293 cells
SARS PLpro yeast: qHTS of Yeast-based Assay for SARS-CoV PLP; Potency, µM (series often up to 32.9 µM), usual class: activators; S. cerevisiae expressing SARS-CoV PLpro, growth rescue; hit rate 0.19% among 330,000; calls by dose curve; note: nearly all actives have a fitted effect of over 55% in size
Lassa entry inh: qHTS for Inhibitors of binding or entry into cells for Lassa Virus; Lassa virus pseudotype entry inhibition, cell reporter; Potency, µM (top dose mostly 37.9 µM), actives largely listed as inhibitors; hit rate 1.2% among 300,000; AID 540256, 2011; calls by dose curve; tested in HEK293 cells; note: nearly all actives have a fitted effect of over 50% in size
Large screens that a line does not name were inactive. This is a sample that favours compounds with a hit; in the whole collection about 8% have one here.

c1ncc(-c2ccc3c(c2)OCO3)c(NCCc2cnc[nH]2)n1	none (no result: HCV inhibitor, HCMV antiviral, MARV entry inh, SARS PLpro yeast, Lassa entry inh)
Cc1oc(-c2ccc(Cl)cc2)nc1CN1CCC(C(=O)NCCCN2CCCC(C)C2)CC1 (stereo unspecified)	HCV inhibitor 1.8µM, HCMV antiviral -101 (no result: MARV entry inh, Lassa entry inh)
COc1cccc(-c2nc(NCCN3CCOCC3)c3ccccc3n2)c1O	HCV inhibitor 10µM
COc1cccc(Nc2nc(C(N)Cc3ccc(C(F)(F)F)cc3)cs2)n1 (stereo unspecified)	HCMV antiviral -90 (no result: HCV inhibitor, MARV entry inh, SARS PLpro yeast, Lassa entry inh)
COc1ccc(-c2cc(C)no2)cc1S(=O)(=O)N1CC(C)Oc2ccccc21 (stereo unspecified)	Lassa entry inh inconclusive (no result: HCV inhibitor, MARV entry inh, SARS PLpro yeast)
Cc1ccc(C(=O)Nc2cnc3ccccc3c2)cc1	FMDV inh 3.5µM, HCMV antiviral -81, MARV entry inh inconclusive, Lassa entry inh 5µM
COc1ccc(N2C(=O)[C@@H]3C[C@H]2CN3Cc2cccn2-c2ccc(Cl)cn2)c(C)c1	none (no result: HCV inhibitor, HCMV antiviral, MARV entry inh, SARS PLpro yeast, Lassa entry inh)
CCCC(C)NC(=S)NC(=O)c1cc(S(=O)(=O)N2CCOCC2)ccc1C (stereo unspecified)	HCV inhibitor inconclusive, FMDV inh inconclusive, HCMV antiviral -70, MARV entry inh inconclusive
CN1/C(=C\C(=O)C[n+]2cccc(Br)c2)C(C)(C)c2ccccc21	FMDV inh inconclusive, HCMV antiviral -83.3, Lassa entry inh inconclusive
CCCCc1c(C)c(C#N)c2nc3ccccc3n2c1Nc1c(C)n(C)n(-c2ccccc2)c1=O	HCV inhibitor inconclusive, HCMV antiviral -90
Nc1nonc1-n1nnc(C(=O)N/N=C/c2ccc(Cl)cc2Cl)c1CN1CCCC1	none
CCN(CC)C(=O)Cn1cc(SCC(=O)Nc2cccc(F)c2)c2ccccc21	none (no result: HCV inhibitor, MARV entry inh, SARS PLpro yeast)
Cc1cc(Br)c(NC(=O)CN(C)CCOc2ccccc2)c(Br)c1	HCV inhibitor inconclusive (no result: MARV entry inh, Lassa entry inh)
O=C(Nc1ccc(CN2CCOCC2)cc1)c1cc(Br)ccc1Cl	none (no result: MARV entry inh, Lassa entry inh)
CC(=O)c1ccc(F)c(-c2cc(C)cc3c2OC(CNC(=O)c2cccnc2)C3)c1 (stereo unspecified)	none (no result: HCV inhibitor, HCMV antiviral, MARV entry inh, SARS PLpro yeast, Lassa entry inh)
COc1ccc(COC(=O)C2=C(C)NC(=O)NC2c2ccc(O)cc2)cc1 (stereo unspecified)	none (no result: MARV entry inh, Lassa entry inh)
COCc1c(C(=O)N2CCN(C3CCCCC3)CC2)cnn1-c1ncc(C)c(-c2cccs2)n1	none (no result: HCV inhibitor, HCMV antiviral, MARV entry inh, SARS PLpro yeast, Lassa entry inh)
Cc1cc(C)c2c(ccc3cccc[n+]32)c1	HCV inhibitor 1µM, FMDV inh inconclusive, HCMV antiviral inconclusive, MARV entry inh inconclusive (no result: SARS PLpro yeast)
CC(Oc1ccccc1)C(=O)NNC(=O)c1ccccn1 (stereo unspecified)	HCV inhibitor inconclusive, HCMV antiviral inconclusive, MARV entry inh inconclusive, Lassa entry inh inconclusive
Cc1ccc(-n2nc(C)c3c(C)cc(=O)n(CC(=O)Nc4ccc(Br)cc4F)c32)cc1	none (no result: HCV inhibitor, MARV entry inh, SARS PLpro yeast)
O=C(CSc1nnc2c(n1)[nH]c1ccccc12)N1CCCCC1	HCV inhibitor inconclusive, HCMV antiviral inconclusive
CCCCn1c(=N)n(CC(O)COc2ccccc2)c2ccccc21 (stereo unspecified)	HCV inhibitor inconclusive, FMDV inh inconclusive, MARV entry inh inconclusive, Lassa entry inh inconclusive
O=C(Nc1ccccc1)OC[C@@H]1C=CS(=O)(=O)N1Cc1ccc(Br)cc1	HCMV antiviral -101 (no result: HCV inhibitor, MARV entry inh, SARS PLpro yeast, Lassa entry inh)
CC(C)[C@@H]1CN=C(N)N1C[C@@H]1CCCN1C[C@H](C)N1C[C@@H](Cc2ccccc2)N(CCc2ccc(Cl)c(Cl)c2)C1=N	HCV inhibitor 0.56µM (no result: HCMV antiviral, MARV entry inh, Lassa entry inh)
COc1cccc(C(=O)Nc2ccccc2)c1	none
COC(=O)c1ccc(C(=O)OC)c(NC(=O)C(C)(C)C)c1	none
COC(=O)c1ccccc1	none (no result: HCV inhibitor, FMDV inh, MARV entry inh, SARS PLpro yeast, Lassa entry inh)
CC1(C)CC(=O)C=C(C2CC2)C1=O	none (no result: HCV inhibitor, FMDV inh, MARV entry inh, SARS PLpro yeast, Lassa entry inh)
Cc1cccc(-c2cccc(NC(=O)C3CCCN(C(=O)c4cccnc4)C3)c2)c1 (stereo unspecified)	HCV inhibitor inconclusive, HCMV antiviral inconclusive (no result: MARV entry inh, Lassa entry inh)
Cc1ccc2nc(NNC(=O)c3ccc(S(=O)(=O)N4CCc5ccccc5C4)cc3)sc2c1	HCV inhibitor 2.5µM, FMDV inh inconclusive, HCMV antiviral -99, MARV entry inh inconclusive, SARS PLpro yeast 5µM, Lassa entry inh inconclusive
COc1ccccc1CN1CC[C@@]2(CCCN(C(=O)c3ccncc3)C2)C1	none (no result: HCV inhibitor, HCMV antiviral, MARV entry inh, SARS PLpro yeast, Lassa entry inh)
CN1/C(=C\C(=O)COC(=O)c2ccc(O)cc2)C(C)(C)c2ccccc21	HCV inhibitor inconclusive (no result: MARV entry inh, Lassa entry inh)
CC(C)c1ccc(/C=C/C(=O)Nc2ccc(CN3CCOCC3)cc2)cc1	HCV inhibitor 2.2µM, FMDV inh 28µM, HCMV antiviral inconclusive, Lassa entry inh inconclusive
CCOC(=O)C1(Cc2ccccc2)CCN(Cc2cn[nH]c2-c2ccccc2)CC1	HCV inhibitor inconclusive, FMDV inh inconclusive, HCMV antiviral -78 (no result: MARV entry inh, Lassa entry inh)
CN1/C(=C\C(=O)CSc2cccc[n+]2[O-])C(C)(C)c2ccccc21	HCV inhibitor inconclusive, SARS PLpro yeast inconclusive
COc1cccc(-c2cc(C(=O)Nc3c(C)nn(Cc4ccccc4)c3C)no2)c1	HCV inhibitor 10µM, HCMV antiviral inconclusive, MARV entry inh inconclusive
COC(=O)[C@@H]1CCCN1C(=O)c1c(OC)cc(=O)n2c1CCN(Cc1ccc3c(c1)OCCO3)CC2	none (no result: HCV inhibitor, HCMV antiviral, MARV entry inh, SARS PLpro yeast, Lassa entry inh)
C/C(=N\Nc1nc2ccccc2[nH]1)c1ccc([N+](=O)[O-])cc1	HCV inhibitor 10µM, Lassa entry inh inconclusive
Cc1c(CCCl)c(Cl)n2c(nc3ccccc32)c1C#N	HCV inhibitor inconclusive, FMDV inh 3.5µM, HCMV antiviral -99, MARV entry inh 5µM, Lassa entry inh 11µM (no result: SARS PLpro yeast)
COc1ccc(CNCCCSc2nnnn2C)c(OC)c1	none (no result: HCV inhibitor, SARS PLpro yeast)
CCC1CCCCN1S(=O)(=O)c1ccc(C(=O)N(CCCN(C)C)c2nc3cc4c(cc3s2)OCO4)cc1 (stereo unspecified)	HCV inhibitor 13µM, MARV entry inh inconclusive, SARS PLpro yeast inconclusive, Lassa entry inh inconclusive
